The values below come from PubChem BioAssay (NCI).

Molecules are shown by their SMILES. This is part of a sample that, as a whole, favours compounds with a hit. Of some 83,000 tested, about 20% had one in any assay.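 Cell lines were cultured in 96-well plates, exposed to a single compound concentration, and assessed for percent growth 48 hours later.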 Unmarked numbers belong to inactive results. Activity calls are given as the source filed them. Rule for the calls: active = growth percent below 10; inactive = the rest.

What all share (test): NCI-60 one-dose screen, 48 h (100 = growth as untreated, 0 = no growth, -100 = all killed)
What all share (details): 10 µM unless noted

For test [1], the system named is NCI-H23 lung.
In test [2] the test system is NCI-H226 lung.
For test [3], the system named is NCI-H322M lung.
Test [4] deals with HOP-62 NSCLC.
In test [5] the test system is NCI-H460 lung.
In test [6] the test system is HOP-92 NSCLC.
The subject of test [7] is NCI-H522 lung.
Test [8] deals with A549/ATCC NSCLC.
In test [9] the test system is 786-0 renal.
Test [10] relates to COLO 205 colon.

Regarding `CC1=C2[C@@H](CC1)[C@]1(C)O[C@@](C3CCCCC3)(C[C@H]1OC(=O)CO)[C@H]2OC(=O)/C=C/c1ccccc1`, the growth was 93.6% in [1]; 76.5% in test [2]; 94.6% in [3]; 91% in test [4]; 75.8% in test [5]; 44.3% in test [6]. In addition, the growth in test [7] is 68%; in [8], 63.1%; in test [9], 55.9%; in test [10] it was 93.8%.
On to `N#CC1=C(N)Oc2ccc3ccccc3c2C1c1ccc([N+](=O)[O-])cc1` (stereo not given), for which the growth was 78.2% in [1]; 87.4% in test [2]; 89.3% in test [3]; 81.8% in test [4]; 93.3% in test [5]; 121% in test [6]. Also, the growth is 73.5% in [7], 93.7% in [8], 88.1% in [9] and 102% in test [10].
Turning to `CCN1C(=O)N(CC)C2Nn3c(s/c(=C\c4ccccc4Br)c3=O)=NC21` (stereo not given), the growth in test [1] was 25.6%; in [2], 57.5%; in [3], 46.7%; in [4], 37%; in test [5], 4.16% (active); in [6] it was 42.9%. Besides, the growth in [7] is -12.8% (active); in [8], 12.7%; in test [9], 25.3%; in [10] it was 14.4%.
Regarding `COc1ccc(Nc2ncccc2/C=C/C(=O)c2cc(OC)c(OC)c(OC)c2)cc1`, the growth was -8.11% (active) in test [1]; -43.2% (active) in test [2]; 52% in test [3]; -19.2% (active) in [4]; -44.9% (active) in test [5]; -33.8% (active) in test [6]. Moreover, the growth in test [7] was -76.5% (active); in test [8], -57.1% (active); in test [9], -64.2% (active); in test [10] it was -77% (active).
As to `COc1ccc(-c2nc(/C=C3\C(=O)N(C)c4ccccc43)c3ccccn23)cc1`, the growth was 76.2% in test [1]; 63.8% in test [2]; 88.3% in test [3]; 62.7% in test [4]; 63.4% in test [5]; 84.1% in test [6]. In addition, the growth in [7] was 58.7%; in test [8], 88.7%; in [9] it was 38.3%; in test [10] it was 119%.
`COc1ccc(-c2cc(-c3ccccc3)nc(N3CCN(CCNc4ccnc5cc(Cl)ccc45)CC3)n2)cc1`: the growth is 14.8% in [1]; 67.5% in [2]; 88% in [3]; 94.8% in [4]; -68.6% (active) in test [5]; -34.3% (active) in test [6]. Moreover, the growth in [7] is 2.04% (active); in [8], -16% (active); in [9] it was -94.6% (active); in test [10], -69.1% (active).
As for `Cc1ccnc(Nc2ccc([N+](=O)[O-])c(NCCN3CCOCC3)n2)c1`, the growth is 42% in [1]; 24.5% in test [2]; 50.2% in test [3]; 40.8% in test [4]; 6.8% (active) in test [5]; 138% in test [6]. The growth was 20.9% in test [7], 19.6% in [8], 24.8% in [9] and -45.4% (active) in [10].
Regarding `O=C(O)[C@@H](Cc1ccc2ccccc2c1)NC(=O)n1c2ccccc2c2ccccc21`, the growth in test [1] is 34.8%; in test [2] it was 85.9%; in test [3], 49%; in test [4] it was 31.3%; in test [5], 9.11% (active); in test [6], 39.5%. For the same compound, the growth is -7.97% (active) in test [7], 44.3% in test [8], 27.7% in [9] and -35.2% (active) in test [10].
Consider `COc1ccc(CCN2C(=O)/C(=C/c3ccc(C4Oc5ccccc5C5CC(c6ccccc6)=NN54)cc3)SC2=S)cc1` (stereo not given), for which the growth is 100% in test [1]; 105% in test [2]; 108% in test [3]; 98.1% in test [4]; 110% in test [5]; 111% in test [6]. Moreover, the growth in test [7] was 96%; in test [8], 108%; in test [9], 106%; in test [10], 107%.
With `CC1(C)C(N)=Nc2cc(OCCCN3Cc4ccccc4C3)c(OCC3CC3)cc21`, the growth in test [1] was 93.5%; in test [2], 82.9%; in [3], 82.3%; in test [4], 93.2%; in [5], 79.8%; in test [6], 63.7%. Besides, the growth in test [7] is 59.6%; in [8], 77.2%; in test [9], 64%; in test [10] it was -57.2% (active).
Consider `CC1C=CC(OC(=O)C(C)(O)CCC(O)(C(=O)OC2CC(O)C(C(C)C)CC2(C)O)C(C)C)(C(C)C)CC1` (stereo not given), for which the growth in test [1] was -70.5% [4.63 µM] (active); in test [2], -48.6% [4.63 µM] (active); in test [3], -89.9% [4.63 µM] (active); in test [4], -68.7% [4.63 µM] (active); in test [5], -69.3% [4.63 µM] (active); in test [6] it was -67.1% [4.63 µM] (active). For the same compound, the growth in [7] was -76.7% [4.63 µM] (active); in test [8], -78.2% [4.63 µM] (active); in test [9], -88.5% [4.63 µM] (active); in test [10], -68.3% [4.63 µM] (active).
In the case of `COc1ccc(-c2nc(-c3cn(C)c4ncccc34)cs2)cc1`, the growth in test [1] was 11.1% [100 µM]; in [2], 2.9% [100 µM] (active); in test [3] it was 1.44% [100 µM] (active); in test [4], -49.5% [100 µM] (active); in test [5], -43% [100 µM] (active); in [6], -40.4% [100 µM] (active). Further, the growth in test [7] was 20.1% [100 µM]; in test [8], 12.4% [100 µM]; in test [9], -30.9% [100 µM] (active); in test [10], -49.8% [100 µM] (active).
Regarding `CCN(CC)CCCN1C(=O)c2c(c(C)c3c(oc4ccc(O)cc43)c2C)C1=O`, the growth in test [1] is 92.7%; in test [2] it was -44.7% (active); in test [3], 81.3%; in [4], 89.9%; in test [5], -25.9% (active); in test [6] it was 69.3%. The growth was 80% in [7], -76.8% (active) in [8], -72.6% (active) in test [9] and 64% in test [10].
